PubChem BioAssay
Values joined by “and” are separate entries in the source; they are usually repeats but may differ in a detail not shown here. Equal values may be shown once. Active and inactive are the calls of the source.

Key:
[1] = small molecules captured by biotinylated probe aFSTL3 – biochemical, small-molecule microarray, fluorescence 635/667, stem cell growth factor project, primary screen (AID 1064); conditions: higher = more signal;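 further: measures binding of the biotinylated anti-FSTL3 antibody to printed compounds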
[2] = binders from COS7 lysate, DM2A8 probe, primary screen, torsin A project, cell lysate, small-molecule microarray, fluorescence 635/667 (AID 1065); conditions: higher = more signal, COS7 lysate expressing mutant human TOR1A
[3] = small molecules captured by biotinylated probe aFGF2 – biochemical, small-molecule microarray, fluorescence 635/667, stem cell growth factor project, primary screen (AID 1067); conditions: higher = more signal;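 further: measures binding of biotinylated aFGF2 protein to printed compounds on slides; z-score merges feature fluorescence and signal-to-noise across triplicate slides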
[4] = small molecules captured by biotinylated probe aFGF10 – biochemical, small-molecule microarray, fluorescence 635/667, stem cell growth factor project, primary screen (AID 1071); conditions: higher = more signal;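 further: score merges 667 nm spot intensity and signal to noise from triplicate slides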
[5] = biological target: Neurogenic locus notch homolog protein 2 (Homo sapiens) (UniProt Q04721); assay: small molecules binding Notch2 protein – biochemical, small-molecule microarray, 635 nm fluorescence, stem cell growth factors, primary screen (AID 1073); conditions: higher = more signal
[6] = biological target: Pro-neuregulin-1, membrane-bound isoform (Homo sapiens) (UniProt Q02297); assay: small molecules binding neuregulin-1 protein – biochemical, small-molecule microarray, fluorescence 635/667, psychiatric disease protein project, primary screen (AID 1075); conditions: NRG1 binding, 635 nm fluorescence, higher = more signal;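 further: score combines 667 nm spot fluorescence with signal to noise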
[7] = tested on: Neuregulin-1 EGF-like domain; assay: small molecules binding NRG1 EGF domain – biochemical, small-molecule microarray, 635 nm fluorescence, primary screen (AID 1081); conditions: higher = more signal;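 further: binding of the protein to compounds printed on small-molecule microarray slides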
[8] = FRG1 expression reporter modulators in myotubes – cell-based, C2C12 myotubes, firefly/Renilla luciferase, luminescence, FRG1 inhibition for FSHD, primary screen (AID 1084); conditions: FRG1 promoter luciferase, higher = more signal, called active from +8 up or from −8 down
[9] = small molecules captured by biotinylated probe aFST – biochemical, small-molecule microarray, fluorescence 635/667, stem cell growth factor project, primary screen (AID 1086); conditions: higher = more signal;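 further: score merges 667 nm fluorescence with signal-to-noise of each printed compound spot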
[10] = binders of probe aHhip on microarray, primary screen, stem cell growth factor project, biochemical, small-molecule microarray, fluorescence 635/667 (AID 1087); conditions: higher = more signal;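 further: score merges spot fluorescence at 667nm with spot signal to noise ratio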
[11] = tested on: PRMT1 (protein arginine N-methyltransferase 1); assay: small molecules binding arginine methyltransferase PRMT1 – biochemical, small-molecule microarray, 635 nm fluorescence, primary screen (AID 1088); conditions: higher = more signal;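 further: binding of Prmt1 protein to compounds spotted on small-molecule microarray slides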
[12] = growth effects on S. cerevisiae YJM789 – YJM789 clinical isolate, OD600, 24 h, basal, primary screen (AID 1089); conditions: higher = more signal, called active from +8 up or from −8 down;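 further: growth of clinical yeast isolate S. cerevisiae YJM 789 seeded 1000 cells per well; test concentration not given here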
[13] = S. pombe growth modifiers, basal conditions – strain 972, OD600, 24 h, no modulator, primary screen (AID 1090);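 further: basal condition with compound alone and no growth modifier present; test concentration not given here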; conditions: S. pombe 972 growth, higher = more signal, called active from +8 up or from −8 down
[14] = budding yeast growth modifiers under rapamycin – strain BY4716, OD600, 96 h, primary screen (AID 1091); further: test concentration not given here; conditions: S. cerevisiae BY4716 + rapamycin, higher = more signal, called active from +8 up or from −8 down
[15] = biological target: Torsin-1A-interacting protein 2 (Homo sapiens) (UniProt Q8NFQ8); assay: small molecules binding lysate-expressed LULL1 – cell lysate, human LULL1 lysate, 635/667 nm fluorescence, primary screen (AID 1092); conditions: small-molecule microarray, hLULL1 lysate binding, 635 nm fluorescence; higher = more signal;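 further: probe is lysate of COS7 cells overexpressing human LULL1; score merges per-feature 667 nm fluorescence with signal-to-noise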
[16] = optical density change of DRC41 E. coli – strain DRC41, OD650, 24 h, E. coli filamentation project, primary screen (AID 1093);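 further: MC1000 strain lacking acrAB efflux and sulA so SOS filamentation is blocked; test concentration not given here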; conditions: E. coli DRC41 growth, higher = more signal, called active from +8 up or from −8 down
[17] = probe aLefty2 binding to arrayed compounds – biochemical, biotinylated probe, 635/667 nm fluorescence, primary screen (AID 1094); conditions: small-molecule microarray, higher = more signal;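 further: score merges spot fluorescence near 667 nm with spot signal-to-noise ratio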
[18] = tested on: Noggin (protein binding on small-molecule microarray); assay: small molecules binding Noggin protein – biochemical, 635/667 nm fluorescence, primary screen (AID 1095); conditions: 635 nm fluorescence, higher = more signal;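 further: score merges 667 nm feature fluorescence with signal to noise over triplicate slides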
[19] = biological target: Neurogenic locus notch homolog protein 3 (Homo sapiens) (UniProt Q9UM47); assay: small molecules binding NOTCH3 protein – biochemical, 635/667 nm fluorescence, primary screen (AID 1096); conditions: small-molecule microarray, 635 nm fluorescence, higher = more signal
[20] = probe aEGFR binding to arrayed compounds – biochemical, biotinylated probe, 635/667 nm fluorescence, primary screen (AID 1097); conditions: small-molecule microarray, higher = more signal;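 further: probe is a biotinylated anti-EGFR antibody binding compounds printed on slides; score combines fluorescence near 667 nm and signal to noise of each spot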

Sequence of Neurogenic locus notch homolog protein 3 (Homo sapiens) (Q9UM47 whole entry, looked up): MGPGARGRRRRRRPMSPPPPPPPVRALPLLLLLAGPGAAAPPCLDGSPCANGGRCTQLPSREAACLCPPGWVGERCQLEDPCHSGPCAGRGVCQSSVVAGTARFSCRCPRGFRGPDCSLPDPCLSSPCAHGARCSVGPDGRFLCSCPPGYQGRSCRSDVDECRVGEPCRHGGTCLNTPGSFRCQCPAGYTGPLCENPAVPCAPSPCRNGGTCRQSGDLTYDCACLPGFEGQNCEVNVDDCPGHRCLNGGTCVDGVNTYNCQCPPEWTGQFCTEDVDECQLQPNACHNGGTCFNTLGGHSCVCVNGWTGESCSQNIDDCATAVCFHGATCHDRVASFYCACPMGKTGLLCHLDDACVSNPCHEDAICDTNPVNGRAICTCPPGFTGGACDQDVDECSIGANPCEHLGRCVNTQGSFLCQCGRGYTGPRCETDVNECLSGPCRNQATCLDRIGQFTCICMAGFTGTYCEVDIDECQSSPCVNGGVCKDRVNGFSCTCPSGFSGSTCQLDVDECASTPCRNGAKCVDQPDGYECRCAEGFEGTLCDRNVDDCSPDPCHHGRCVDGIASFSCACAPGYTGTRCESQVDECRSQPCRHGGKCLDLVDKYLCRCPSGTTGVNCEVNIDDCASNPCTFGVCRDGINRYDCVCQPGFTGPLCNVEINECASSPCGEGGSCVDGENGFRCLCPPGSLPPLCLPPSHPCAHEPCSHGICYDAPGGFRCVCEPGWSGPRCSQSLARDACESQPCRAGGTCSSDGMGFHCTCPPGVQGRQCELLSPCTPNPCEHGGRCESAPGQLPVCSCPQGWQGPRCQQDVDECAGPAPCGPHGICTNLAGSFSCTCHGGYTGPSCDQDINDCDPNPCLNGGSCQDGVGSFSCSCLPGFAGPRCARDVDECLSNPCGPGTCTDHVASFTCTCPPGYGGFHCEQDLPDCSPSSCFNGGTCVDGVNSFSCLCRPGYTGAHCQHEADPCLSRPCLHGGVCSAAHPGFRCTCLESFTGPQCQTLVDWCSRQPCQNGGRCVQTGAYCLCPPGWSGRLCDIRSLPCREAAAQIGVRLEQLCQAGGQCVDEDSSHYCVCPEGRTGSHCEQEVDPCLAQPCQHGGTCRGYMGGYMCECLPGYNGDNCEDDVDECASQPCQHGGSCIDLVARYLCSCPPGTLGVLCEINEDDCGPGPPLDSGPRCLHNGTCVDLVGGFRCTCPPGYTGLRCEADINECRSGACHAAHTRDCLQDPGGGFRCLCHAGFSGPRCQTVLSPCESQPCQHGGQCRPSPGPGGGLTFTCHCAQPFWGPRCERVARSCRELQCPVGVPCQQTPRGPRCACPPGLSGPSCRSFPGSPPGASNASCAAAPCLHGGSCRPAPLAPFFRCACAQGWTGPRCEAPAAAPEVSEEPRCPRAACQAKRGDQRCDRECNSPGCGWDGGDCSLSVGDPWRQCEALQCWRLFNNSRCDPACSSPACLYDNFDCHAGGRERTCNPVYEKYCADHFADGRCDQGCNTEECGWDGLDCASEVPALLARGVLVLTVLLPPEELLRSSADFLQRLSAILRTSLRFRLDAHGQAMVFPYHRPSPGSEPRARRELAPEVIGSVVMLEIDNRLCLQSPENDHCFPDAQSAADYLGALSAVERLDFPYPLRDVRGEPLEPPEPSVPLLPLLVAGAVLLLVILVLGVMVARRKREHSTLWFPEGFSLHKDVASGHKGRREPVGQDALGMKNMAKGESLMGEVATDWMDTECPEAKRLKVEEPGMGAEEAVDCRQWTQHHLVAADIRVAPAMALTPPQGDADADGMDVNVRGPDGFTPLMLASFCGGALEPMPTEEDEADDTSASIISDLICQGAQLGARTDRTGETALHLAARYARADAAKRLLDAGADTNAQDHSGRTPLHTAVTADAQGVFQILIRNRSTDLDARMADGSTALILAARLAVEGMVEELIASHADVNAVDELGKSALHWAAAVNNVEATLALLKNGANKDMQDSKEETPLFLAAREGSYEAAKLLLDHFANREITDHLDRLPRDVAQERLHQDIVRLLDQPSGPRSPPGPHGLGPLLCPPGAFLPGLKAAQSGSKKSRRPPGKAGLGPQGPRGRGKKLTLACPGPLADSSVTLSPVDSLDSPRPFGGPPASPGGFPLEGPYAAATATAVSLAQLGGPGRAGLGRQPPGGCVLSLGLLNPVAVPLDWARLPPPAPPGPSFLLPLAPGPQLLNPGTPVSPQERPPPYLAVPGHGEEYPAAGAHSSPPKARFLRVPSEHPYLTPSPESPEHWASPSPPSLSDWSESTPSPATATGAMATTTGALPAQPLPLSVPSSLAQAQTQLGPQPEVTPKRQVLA
Sequence of Neurogenic locus notch homolog protein 2 (Homo sapiens) (Q04721 whole entry, looked up, canonical isoform): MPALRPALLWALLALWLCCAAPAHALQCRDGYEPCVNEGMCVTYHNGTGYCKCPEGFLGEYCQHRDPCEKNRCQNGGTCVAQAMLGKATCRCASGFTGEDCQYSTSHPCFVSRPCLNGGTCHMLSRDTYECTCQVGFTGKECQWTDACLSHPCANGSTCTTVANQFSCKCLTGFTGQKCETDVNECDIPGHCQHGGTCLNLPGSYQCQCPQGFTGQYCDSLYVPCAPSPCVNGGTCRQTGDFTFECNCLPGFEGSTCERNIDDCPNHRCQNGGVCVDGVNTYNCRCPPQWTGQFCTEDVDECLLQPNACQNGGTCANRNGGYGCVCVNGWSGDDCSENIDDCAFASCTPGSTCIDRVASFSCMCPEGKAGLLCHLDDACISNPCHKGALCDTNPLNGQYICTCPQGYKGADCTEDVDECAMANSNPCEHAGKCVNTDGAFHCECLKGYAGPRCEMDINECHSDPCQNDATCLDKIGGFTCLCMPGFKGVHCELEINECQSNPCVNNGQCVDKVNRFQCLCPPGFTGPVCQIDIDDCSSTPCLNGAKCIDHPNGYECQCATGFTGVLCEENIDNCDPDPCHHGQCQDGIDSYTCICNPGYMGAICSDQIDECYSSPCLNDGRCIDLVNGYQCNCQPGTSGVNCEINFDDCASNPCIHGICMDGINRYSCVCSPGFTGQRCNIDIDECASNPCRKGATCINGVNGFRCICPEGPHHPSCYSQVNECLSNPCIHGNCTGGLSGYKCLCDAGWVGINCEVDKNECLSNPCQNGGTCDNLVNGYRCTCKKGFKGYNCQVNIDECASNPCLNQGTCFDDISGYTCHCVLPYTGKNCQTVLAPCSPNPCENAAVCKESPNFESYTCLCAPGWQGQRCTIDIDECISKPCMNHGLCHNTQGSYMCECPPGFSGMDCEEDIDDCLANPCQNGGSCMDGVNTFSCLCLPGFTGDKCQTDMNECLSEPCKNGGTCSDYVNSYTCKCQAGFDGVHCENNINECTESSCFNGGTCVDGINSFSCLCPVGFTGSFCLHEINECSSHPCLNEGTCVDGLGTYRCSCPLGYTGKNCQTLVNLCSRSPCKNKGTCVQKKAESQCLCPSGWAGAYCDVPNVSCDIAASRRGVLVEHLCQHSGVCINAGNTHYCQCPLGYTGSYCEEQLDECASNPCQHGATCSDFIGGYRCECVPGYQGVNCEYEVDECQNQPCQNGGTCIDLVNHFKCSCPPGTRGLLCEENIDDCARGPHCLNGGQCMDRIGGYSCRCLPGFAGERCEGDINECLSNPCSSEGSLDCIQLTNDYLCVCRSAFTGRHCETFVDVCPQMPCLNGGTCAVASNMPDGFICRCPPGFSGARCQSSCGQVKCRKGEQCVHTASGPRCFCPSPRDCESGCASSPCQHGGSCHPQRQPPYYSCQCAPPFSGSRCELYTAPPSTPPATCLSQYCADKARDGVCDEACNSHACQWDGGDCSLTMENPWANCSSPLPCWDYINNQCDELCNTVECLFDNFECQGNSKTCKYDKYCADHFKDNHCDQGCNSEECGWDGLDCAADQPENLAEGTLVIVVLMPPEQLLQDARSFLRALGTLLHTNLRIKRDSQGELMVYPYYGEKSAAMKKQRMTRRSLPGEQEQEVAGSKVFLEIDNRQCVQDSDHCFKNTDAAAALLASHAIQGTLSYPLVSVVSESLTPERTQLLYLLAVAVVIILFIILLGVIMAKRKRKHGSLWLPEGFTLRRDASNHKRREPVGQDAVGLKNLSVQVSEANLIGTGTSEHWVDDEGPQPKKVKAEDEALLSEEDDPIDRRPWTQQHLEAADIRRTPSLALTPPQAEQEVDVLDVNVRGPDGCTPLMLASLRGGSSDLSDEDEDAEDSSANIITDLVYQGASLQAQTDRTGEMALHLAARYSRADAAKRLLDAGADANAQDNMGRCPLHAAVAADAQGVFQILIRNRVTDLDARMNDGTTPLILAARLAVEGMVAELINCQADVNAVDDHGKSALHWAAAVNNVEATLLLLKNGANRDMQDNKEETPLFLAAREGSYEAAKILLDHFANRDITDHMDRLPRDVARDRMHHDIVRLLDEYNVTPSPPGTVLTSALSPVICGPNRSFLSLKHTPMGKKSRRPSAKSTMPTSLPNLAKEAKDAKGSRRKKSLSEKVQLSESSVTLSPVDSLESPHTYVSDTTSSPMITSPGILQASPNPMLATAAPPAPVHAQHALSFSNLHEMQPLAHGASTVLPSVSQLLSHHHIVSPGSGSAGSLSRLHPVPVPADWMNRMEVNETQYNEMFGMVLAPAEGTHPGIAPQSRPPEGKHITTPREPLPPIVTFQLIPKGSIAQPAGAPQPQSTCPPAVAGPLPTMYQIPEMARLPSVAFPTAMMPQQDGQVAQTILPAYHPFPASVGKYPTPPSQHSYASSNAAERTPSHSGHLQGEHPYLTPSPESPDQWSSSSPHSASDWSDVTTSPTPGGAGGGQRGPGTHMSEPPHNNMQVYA

Row | SMILES | composite z-score [1] | composite z-score [2] | composite z-score [3] | composite z-score [4] | composite z-score [5] | composite z-score [6] | composite z-score [7] | z-score [8] | composite z-score [9] | composite z-score [10] | composite z-score [11] | z-score [12] | z-score [13] | z-score [14] | composite z-score [15] | z-score [16] | composite z-score [17] | composite z-score [18] | composite z-score [19] | composite z-score [20]
1 | COC(=O)C1=C(C)N(Cc2ccccc2)C2=C(C(C)=O)C[C@@](O)(C(=O)OC)C(=O)N2[C@@H]1c1ccccc1 | -0.335 and -0.244 | 1.12 and -0.0954 | -0.0005 and -0.118 | 0.889 and 0.0839 | 1.43 and 1.26 | -0.119 and -0.159 | 1.05 and 0.439 | -0.486 (inactive) and -0.75 (inactive) | 0.235 and 0.385 | -0.0994 and 0.21 | 1.55 and -0.0318 | -0.762 (inactive) and -2.05 (inactive) | -0.987 (inactive) and -1.63 (inactive) | -1.32 (inactive) and -0.654 (inactive) | 1.68 and 0.258 | 0.528 (inactive) and 0.524 (inactive) | -0.195 and -0.331 | 0.364 and 0.0733 | 0.729 and -0.153 | 0.0069 and -0.158
2 | CN1C(=O)C2CC=C([C@H]3Oc4ccccc4S(=O)(=O)N4CCC[C@@H]34)CC2C1=O (stereo not given in full) | -0.203 and -0.0284 | 0.157 and 0.0061 | -0.133 and -0.149 | 0.0694 and -0.0366 | -1.05 and -0.369 | 0.75 and -0.641 | 0.151 and -0.561 | 0.74 (inactive) and 1.05 (inactive) | -0.311 and -0.365 | -0.0645 and -0.123 | -0.525 and -1.12 | -0.243 (inactive) and 0.235 (inactive) | 0.0646 (inactive) and 0.0942 (inactive) | 0.579 (inactive) and 0.0211 (inactive) | -0.781 and -0.674 | 0.108 (inactive) and -0.089 (inactive) | -0.163 and -0.0719 | -0.487 and 0.281 | -0.977 and -1.16 | -0.199 and -0.165
3 | C=C[C@H](OC)[C@@H](O)c1ccc(OCCO)cc1 | 1.29 and 1.32 | -0.768 and -0.833 | -0.219 and -0.121 | -1.19 and -0.295 | -1.86 and -1.69 | -0.102 and -0.296 | 0.604 and 0.0642 | 0.298 (inactive) and 0.277 (inactive) | -1.29 and -0.821 | -0.405 and -0.268 | -0.801 and -0.822 | -0.146 (inactive) and 0.665 (inactive) | 0.363 (inactive) and -0.412 (inactive) | 0.573 (inactive) and 0.329 (inactive) | -0.517 and -0.64 | -0.0467 (inactive) and 0.606 (inactive) | -0.242 and -0.0736 | -2.2 and -1.82 | -1.56 and -0.724 | -0.313 and -0.314
4 | C[N+](C)(C)CCCCCCNC(=O)[C@@H]1C[C@@H]2C(=O)N[C@@H](CCCC[N+](C)(C)C)C(=O)N2[C@@H]1c1ccc(O)cc1 | 0.245 and -0.175 | 0.0279 and -0.0321 | -0.12 and -0.181 | 0.0015 and -0.155 | -0.423 and -0.213 | 0.142 and 1.11 | 1.35 and 1.36 | 0.403 (inactive) and 2.73 (inactive) | -0.12 and -0.0447 | -0.206 and -0.266 | 1 and 1.3 | 0.272 (inactive) and 0.534 (inactive) | 0.352 (inactive) and 0.356 (inactive) | 0.02 (inactive) and 0.327 (inactive) | 0.611 and 2.02 | 0.392 (inactive) and -0.176 (inactive) | -0.0356 and -0.117 | 1.21 and 1.28 | 0.643 and 0.994 | -0.122 and -0.128
